Assay results as given in PubChem BioAssay.
Active and inactive are the calls of the source.

What was measured:
[1] = test system: Human papillomavirus type 1a protein E7 (residues 44-93); test: small molecules binding HPV E7 44-93 – biochemical, small-molecule microarray, residues 44-93, 635 nm fluorescence, primary screen (AID 1108); settings: fluorescence 635 nm, higher = more signal;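 note: E7 fragment applied at 1 µg/mL in TBST for 1 h at 4 C; score combines spot fluorescence with its signal to noise ratio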
[2] = hepatitis C replication reporter changes, two-sided – Huh7 cells, luciferase reporter, HCV replication inhibitor project, primary screen (AID 1109); settings: Huh7 HCV replicon luciferase reporter, 48 h; higher = more signal;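 note: huh7 hepatoma cells harbouring a luciferase neomycin HCV replicon reporter; luciferase luminescence as measure of HCV replicon replication; test concentration not given here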
[3] = biological target: Left-right determination factor 2 (Homo sapiens) (UniProt O00292); test: small molecules binding LEFTY2 protein – biochemical, small-molecule microarray, 635 nm fluorescence scan, primary screen (AID 1110); settings: higher = more signal
Chain of Left-right determination factor 2 (Homo sapiens) (O00292 whole entry, looked up): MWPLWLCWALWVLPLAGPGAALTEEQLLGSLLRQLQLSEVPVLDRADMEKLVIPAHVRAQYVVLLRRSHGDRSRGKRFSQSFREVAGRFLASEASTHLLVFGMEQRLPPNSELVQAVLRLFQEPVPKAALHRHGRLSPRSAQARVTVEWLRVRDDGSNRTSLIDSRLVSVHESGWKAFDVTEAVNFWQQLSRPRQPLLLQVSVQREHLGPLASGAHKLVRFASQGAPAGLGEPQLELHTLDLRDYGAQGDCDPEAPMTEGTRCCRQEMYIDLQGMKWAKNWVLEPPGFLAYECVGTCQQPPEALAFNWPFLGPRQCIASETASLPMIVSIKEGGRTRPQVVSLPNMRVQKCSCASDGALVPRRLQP

[4] = biological target: Calmodulin-1 (Homo sapiens) (UniProt P0DP23); test: small molecules binding calmodulin-1 with EGTA – biochemical, small-molecule microarray, Cy5-labelled CALM1, profiling panel (AID 1111); settings: Cy5-CALM1 binding fluorescence, higher = more signal;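 note: labelled calmodulin applied in Tris saline Tween buffer holding calcium plus EGTA and DTT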
[5] = biological target: Calmodulin-1 (Homo sapiens) (UniProt P0DP23); test: small molecules binding Ca-loaded calmodulin-1 – biochemical, small-molecule microarray, Cy5-labelled CALM1, plus calcium, artefact control for SMM control-protein annotation, profiling panel (AID 1112); settings: Cy5-CALM1 binding fluorescence, higher = more signal;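 note: score merges spot fluorescence with signal to noise from triplicate slides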
[6] = probe aWnt5a binding to arrayed compounds – biochemical, biotinylated probe, 635/667 nm fluorescence, primary screen (AID 1113); settings: small-molecule microarray, higher = more signal;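 note: score merges 667 nm fluorescence intensity with signal-to-noise per printed feature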
[7] = probe aShh binding to arrayed compounds – biochemical, biotinylated probe, 635/667 nm fluorescence, primary screen (AID 1114); settings: small-molecule microarray, higher = more signal;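 note: probe is biotin-labelled aShh protein from a stem cell growth factor screen; measures binding of labelled protein to compounds printed on the slide; score merges feature fluorescence at 667 nm with signal-to-noise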
[8] = probe aNog binding to arrayed compounds – biochemical, biotinylated probe, 635/667 nm fluorescence, primary screen (AID 1115); settings: small-molecule microarray, higher = more signal;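 note: probe is biotinylated aNog protein used at 0.15 µg/mL for 1 h at 4 C; z-score combines 667 nm fluorescence of each spot with its signal to noise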
[9] = biological target: Torsin-1A-interacting protein 1 (Homo sapiens) (UniProt Q5JTV8); test: compound microarray binding of lysate hLAP1 – cell lysate, small-molecule microarray, COS7 lysate, 635/667 nm fluorescence, primary screen (AID 1116); settings: 635 nm fluorescence, higher = more signal
Chain of Torsin-1A-interacting protein 1 (Homo sapiens) (Q5JTV8 whole entry, looked up): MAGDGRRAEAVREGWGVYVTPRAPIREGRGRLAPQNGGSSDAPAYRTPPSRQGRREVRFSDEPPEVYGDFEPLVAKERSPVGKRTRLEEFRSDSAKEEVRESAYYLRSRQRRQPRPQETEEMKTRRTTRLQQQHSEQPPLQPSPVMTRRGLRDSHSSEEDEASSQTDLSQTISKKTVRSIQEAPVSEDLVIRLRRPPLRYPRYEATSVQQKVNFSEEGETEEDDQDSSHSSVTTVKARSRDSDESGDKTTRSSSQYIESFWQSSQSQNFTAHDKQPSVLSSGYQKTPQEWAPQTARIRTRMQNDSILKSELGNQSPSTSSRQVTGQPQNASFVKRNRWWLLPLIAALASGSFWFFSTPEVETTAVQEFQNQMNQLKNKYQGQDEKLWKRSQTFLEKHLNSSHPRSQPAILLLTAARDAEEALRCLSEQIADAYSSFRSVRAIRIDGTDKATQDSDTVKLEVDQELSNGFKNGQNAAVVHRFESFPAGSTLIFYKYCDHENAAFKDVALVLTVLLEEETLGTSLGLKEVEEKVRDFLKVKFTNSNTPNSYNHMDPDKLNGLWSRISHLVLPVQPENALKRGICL

[10] = biological target: Alpha-bungarotoxin (Bungarus multicinctus) (UniProt P60615); test: compounds binding labelled alpha-BTX control protein – biochemical, small-molecule microarray, Alexa647 label, 635/667 nm fluorescence, artefact control for SMM control protein annotation, profiling panel (AID 1117); settings: alpha-BTX-A647 binding fluorescence, higher = more signal
Chain of Alpha-bungarotoxin (Bungarus multicinctus) (P60615 whole entry, looked up): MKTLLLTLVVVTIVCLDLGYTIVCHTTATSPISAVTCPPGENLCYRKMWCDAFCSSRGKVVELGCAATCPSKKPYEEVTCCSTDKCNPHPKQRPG

[11] = biological target: Albumin (Bos taurus) (UniProt P02769); test: compounds binding labelled BSA control protein – biochemical, small-molecule microarray, Alexa647 label, 635/667 nm fluorescence, artefact control for SMM control protein annotation, profiling panel (AID 1118); settings: BSA-A647 binding, fluorescence 635 nm, higher = more signal;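 note: score merges 667 nm emission intensity and signal-to-noise per printed compound spot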
Chain of Albumin (Bos taurus) (P02769 whole entry, looked up): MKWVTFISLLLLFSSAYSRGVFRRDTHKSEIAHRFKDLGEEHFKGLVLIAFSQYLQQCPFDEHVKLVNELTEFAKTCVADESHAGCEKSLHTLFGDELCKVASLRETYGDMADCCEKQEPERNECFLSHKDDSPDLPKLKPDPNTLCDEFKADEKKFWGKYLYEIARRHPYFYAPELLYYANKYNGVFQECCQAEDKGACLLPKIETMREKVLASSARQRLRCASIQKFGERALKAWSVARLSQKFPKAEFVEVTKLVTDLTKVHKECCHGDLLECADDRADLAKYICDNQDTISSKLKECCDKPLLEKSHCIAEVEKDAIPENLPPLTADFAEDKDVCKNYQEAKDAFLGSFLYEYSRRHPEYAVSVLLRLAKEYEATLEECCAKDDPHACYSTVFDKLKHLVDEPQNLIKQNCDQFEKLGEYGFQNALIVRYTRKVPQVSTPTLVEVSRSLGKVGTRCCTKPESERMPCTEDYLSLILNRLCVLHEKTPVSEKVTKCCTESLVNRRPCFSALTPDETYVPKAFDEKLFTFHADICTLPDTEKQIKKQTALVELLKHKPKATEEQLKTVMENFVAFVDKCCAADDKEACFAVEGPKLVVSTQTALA

[12] = probe aXIP binding to arrayed compounds – biochemical, NeuroSMM set, 635/667 nm fluorescence, primary screen (AID 1119); settings: small-molecule microarray, higher = more signal, called active from +8 up or from −8 down;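 note: probe is the protein aXip251-270 applied at 1 µg/mL to compound-printed slides; binding of probe to printed compounds measured as 667 nm fluorescence plus signal to noise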
[13] = probe aNOTCH3 binding on compound microarray – biochemical, small-molecule microarray, 635/667 nm fluorescence, primary screen (AID 1120); settings: higher = more signal;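 note: probe is a biotin-tagged antibody raised against NOTCH3 rather than NOTCH3 protein; score merges spot fluorescence near 667 nm with spot signal to noise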
[14] = probe aNOTCH2 binding on compound microarray – biochemical, small-molecule microarray, 635/667 nm fluorescence, primary screen (AID 1121); settings: higher = more signal;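 note: score merges feature fluorescence read at 667 nm with its signal to noise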
[15] = biological target: Carbonic anhydrase 2 (Homo sapiens) (UniProt P00918); test: compounds binding carbonic anhydrase 2 – biochemical, small-molecule microarray, Alexa647-labelled CAII, profiling panel (AID 1122); settings: CAII-A647 binding fluorescence, higher = more signal
[16] = COS7 lysate on small-molecule microarray, probe aHis, 635 nm (AID 1123); settings: COS7 cell lysate, fluorescence, higher = more signal;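 note: z-score combines 667nm fluorescence intensity with signal-to-noise per printed compound spot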
[17] = probe aLAP1 signal on lysate-treated microarray – cell lysate, small-molecule microarray, COS7 lysate, primary screen (AID 1124); settings: probe aLAP1, fluorescence, higher = more signal;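 note: lysate comes from COS7 cells expressing LAP1 and is applied at 0.3 µg/mL; score merges spot fluorescence near 667 nm with signal-to-noise over triplicate slides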
[18] = test system: Sam68 (KHDRBS1); test: compounds binding KHDRBS1 protein – biochemical, small-molecule microarray, 635 nm fluorescence, primary screen (AID 1125); settings: higher = more signal;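 note: score merges 667 nm channel intensity with signal to noise over triplicate slides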
[19] = test system: Chordin-like protein 2 (CHRDL2); test: compounds binding chordin-like 2 – biochemical, small-molecule microarray, 635 nm fluorescence, primary screen (AID 1126); settings: fluorescence 635 nm, higher = more signal;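 note: printed compound slides probed with Chrdl2 protein at 4 µg/mL for 1 h at 4 C; score merges 667 nm emission intensity with signal to noise over three replicate slides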
[20] = biological target: Concanavalin-A (Canavalia ensiformis) (UniProt P02866); test: compounds binding concanavalin A lectin – biochemical, small-molecule microarray, Alexa647 label, 635 nm, artefact control for SMM control protein annotation, primary screen (AID 1127); settings: ConA-A647 binding fluorescence, higher = more signal;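 note: z combines 667 nm emission intensity with signal-to-noise across three replicate slides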
Chain of Concanavalin-A (Canavalia ensiformis) (P02866 whole entry, looked up): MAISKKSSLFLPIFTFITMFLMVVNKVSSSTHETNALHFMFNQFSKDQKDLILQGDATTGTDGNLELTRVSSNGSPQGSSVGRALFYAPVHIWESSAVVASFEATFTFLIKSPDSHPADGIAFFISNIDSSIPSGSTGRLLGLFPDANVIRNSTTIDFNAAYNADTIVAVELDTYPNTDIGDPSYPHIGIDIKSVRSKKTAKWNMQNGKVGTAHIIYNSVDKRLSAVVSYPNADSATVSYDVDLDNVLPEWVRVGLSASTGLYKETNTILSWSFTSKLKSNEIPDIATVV

Row | SMILES | composite z-score [1] | z-score [2] | composite z-score [3] | composite z-score [4] | composite z-score [5] | composite z-score [6] | composite z-score [7] | composite z-score [8] | composite z-score [9] | composite z-score [10] | composite z-score [11] | composite Z-score [12] | composite z-score [13] | composite z-score [14] | composite z-score [15] | composite z-score [16] | composite z-score [17] | composite z-score [18] | composite z-score [19] | composite z-score [20]
1 | Cc1ccc(S[C@]2(C(=O)NCC(F)(F)F)CC(=O)N(Cc3ccccc3Cl)[C@@H]2c2ccc(CO)cc2I)cc1 | 0.859 | -1.16 | -0.692 | -0.391 | -0.0928 | -0.12 | -0.0035 | -0.383 | -0.373 | 2.06 | -0.937 | 0.0162 (inactive) | -0.133 | -0.134 | 0.796 | 1.56 | -0.49 | 0.0712 | -1.04 | -0.275
2 | CCN(CC)c1ccc(N2CC=CC34O[C@@H]5/C=C\CCC(C)OC(=O)C5[C@H]3C(=O)N(CCCO)[C@@H]4C2=O)cc1 (stereo not given in full) | -0.0672 | -0.527 | -0.434 | -0.671 | -0.431 | -0.128 | 0.0469 | -0.216 | 0.581 | -0.625 | -0.909 | 0.589 (inactive) | -0.185 | -0.189 | 0.868 | -0.368 | -0.0197 | -0.383 | -0.618 | -0.608
3 | O[C@@H](Cc1ccccc1)[C@H]1C2C=CCCC(c3ccccc3)=C2CN1Cc1cccc(Cl)c1 (stereo not given in full) | 0.921 | -2.27 | 0.286 | -0.118 | -0.264 | -0.157 | -0.0243 | 0.14 | 0.464 | 0.475 | -0.158 | 0.257 (inactive) | -0.027 | -0.0746 | 0.371 | 0.981 | 0.466 | 1.31 | 0.441 | 0.235
4 | O=C1[C@H]2[C@H]3[C@H](O)[C@H](O)CC(=NOCc4ccccc4)[C@@H]3CC[C@H]2C(=O)N1Cc1ccccc1 | 0.813 | 0.427 | 0.509 | 0.675 | -0.374 | -0.197 | 0.214 | 0.144 | 0.102 | 0.159 | 0.55 | -0.119 (inactive) | -0.0043 | -0.14 | 0.251 | -0.256 | -0.355 | 0.598 | 0.417 | -0.0677
5 | Cc1ccc(C2CC=C(C(=O)O)CN2S(=O)(=O)c2ccc(C)cc2)cc1 (stereo not given) | 1.35 | 0.602 | -0.403 | 0.189 | 0.15 | 0.0018 | -0.271 | 0.241 | 0.743 | 0.802 | 0.921 | -0.326 (inactive) | 0.0203 | -0.0567 | 0.78 | 0.93 | 0.953 | 1.32 | 0.193 | 1.12
6 | C[C@@H](c1ccccc1)N1C(=O)[C@H]2[C@H]3[C@H](O)C=CC(=O)[C@@H]3CC[C@H]2C1=O | -0.116 | -1.73 | 0.657 | 0.0321 | -0.442 | -0.192 | -0.34 | -0.374 | 0.203 | 0.0013 | 0.0343 | -0.325 (inactive) | -0.0932 | -0.132 | 0.572 | -0.263 | 0.146 | 0.456 | 0.778 | 0.518
7 | C[C@@H]1C=CCC(=O)OC[C@H](C)C(=O)N[C@@H](C)C(=O)OC1 | -0.0639 | -0.512 | 0.409 | -0.556 | -0.897 | -0.0721 | 0.178 | -0.141 | 0.789 | -0.194 | -0.171 | 0.215 (inactive) | -0.0647 | -0.144 | -0.385 | -0.466 | 0.369 | 0.175 | 0.71 | 0.155
8 | CC(C)(C)OC(=O)CC[C@]1(C(N)=O)COC(c2ccc(OCCCO)cc2)=N1 | 0.0119 | -0.518 | -0.471 | 2.68 | 1.42 | 0.131 | 0.591 | 1.7 | 2.08 | 1.64 | 0.617 | 1.43 (inactive) | 0.324 | 0.357 | 0.983 | 2.97 | 1.44 | 1.21 | 0.0555 | -0.207
9 | CCN1C(=O)[C@H]2[C@H]3[C@H](O)[C@H](O)CC(=NOC[C@@H](C)[C@H](OCc4ccccc4)C(C)C)[C@@H]3CC[C@H]2C1=O | 0.306 | -1.47 | 0.358 | 0.809 | 0.484 | -0.133 | -0.262 | 0.124 | 0.329 | 0.234 | 0.665 | 0.0576 (inactive) | -0.152 | -0.131 | -0.0205 | 0.276 | -0.504 | 0.614 | -0.13 | -0.223
10 | COCCOC(=O)N1C(=O)[C@@]2(c3cc(C#CCNC(N)=O)ccc31)[C@H](c1ccccc1OCCO)N1[C@H](c3ccccc3)[C@H](c3ccccc3)OC(=O)[C@H]1[C@@H]2C(=O)N1CCN(c2ncccn2)CC1 | 0.648 | -0.672 | 0.377 | 0.821 | 0.749 | 0.0326 | -0.108 | -0.105 | 1.01 | 2.14 | 0.583 | 0.339 (inactive) | 0.169 | -0.0028 | 0.537 | 1.92 | 0.579 | 1.32 | -0.119 | 1.06
